# In PubChem BioAssay (Tox21):
# Values without a mark were called inactive. Activity calls are given as the source filed them. Calls come from the whole dose curve; as a rule, active = well fitted curve in the direction sought with a large enough effect in the repeat runs; inconclusive = weak or mixed curves; inactive = flat fitted curve, though single readings scatter.
# Experiment: qHTS assay to test for compound auto fluorescence at 535 nm (green) in HepG2 cells (AID 720675)
# Conditions: green autofluorescence 485/535 nm, 1 h; series mostly up to 91.3 µM; fluorescence, % of fluorescein control: at the top concentration
# Text: National Center for Advancing Translational Sciences [NCATS]
# NIH Chemical Genomics Center [NCGC]
# U.S. Environmental Protection Agency [EPA]
# National Institutes of Environmental Health Sciences [NIEHS]
# National Toxicology Program [NTP]
# U.S. Food and Drug Administration [FDA]
# Compound auto fluorescence often interferes with screening of the compound library against various biological targets and signaling pathways. Some of these compounds may have fluorophoric properties. Such properties may interfere with the assay outputs resulting in false positives and/or negatives. To decrease such complications and ensure the compound activities are relevant in terms of biological response, the Tox21 10K compound library was screened for auto fluorescence.
# From the fluorophores used as reporter signals in our screening assays, the auto fluorescence equivalencies of compounds against three fluorophores have been evaluated: Triamterene, Fluorescein and Rose Bengal sodium for blue, green and red fluorescence, respectively. The fluorescence intensities were measured using Excitation/Emission wavelengths at 405/460nm, 485/535nm and 540/590nm for blue, green and red labels, respectively. This assay includes the green fluorescence data.
# Tox21 Assay Protocol Summary:
# 2,000 HepG2 cells in 5 uL of culture medium (MEM containing 10% FBS) per well were dispensed into black wall/clear bottom 1536-well plates using a Multidrop Combi Dispenser (ThermoFisher Scientific, Waltham, MA). The assay plates were incubated overnight at 37 C to allow cell attachment to the well bottom, followed by the transfer of 23 nL compound or DMSO vehicle by a pintool work station (Kalypsys , San Diego, CA). After the assay plates were incubated for 1 hr at 37 C and 5% CO2, fluorescence intensities in the assay plates were measured by an Envision (PerkinElmer, Shelton, CT) plate reader using three labels for measuring blue, green and red fluorescence at […] 460, 535 and 590 nm respectively.
# % is set by controls: 0 for no effect and ±100 for the full control effect.
Compound,"fluorescence, % of fluorescein control",outcome
NC(=O)N1c2ccccc2CC(=O)c2ccccc21,-0.0215% [at 46 µM],
C=CC(C)(CCC=C(C)C)OC(=O)CC (stereo not given),0.0208%,
CC(=O)c1cnccn1,0.0399% [at 95.7 µM],
CC[N+](C)(CC)CCOC(=O)C1c2ccccc2Oc2ccccc21,-0.0627% [at 46 µM],
CC(=O)NC(=O)c1ccccc1O,-0.0044% [at 46 µM],
[Ca+2],-0.179%,
CCN(CC#N)c1cccc(C)c1,-0.0071%,
CC(C)C(=O)OC(=O)C(C)C,-0.0546%,
Cc1ccnc(NS(=O)(=O)c2ccc(N)cc2)n1,0.0423% [at 18.6 µM],
O=Cc1cccc(Br)c1,-0.0417% [at 95.7 µM],
CC(=O)O[C@@]12CO[C@@H]1C[C@H](O)[C@@]1(C)C(=O)[C@H](O)C3=C(C)[C@@H](OC(=O)[C@H](O)[C@@H](NC(=O)OC(C)(C)C)c4ccccc4)C[C@@](O)([C@@H](OC(=O)c4ccccc4)[C@H]21)C3(C)C,,inactive
C[C@@H]1C[C@H]2[C@@H]3C[C@H](F)C4=CC(=O)C(Cl)=C[C@]4(C)[C@@]3(F)[C@@H](O)C[C@]2(C)[C@@]1(O)C(=O)CO,0.0415% [at 46 µM],
NC(=O)Cc1cccc2ccccc12,0.0221%,
CCCCOCCOC(=O)CCCCCCCCC(=O)OCCOCCCC,0.113%,
Nc1ccncc1N,0.0121% [at 46 µM],
NC(CCC(=O)O)C(=O)O (stereo not given),0.0456%,
OCCc1ccccn1,-0.229%,
CCNS(=O)(=O)c1ccc(C)cc1,0.0399% [at 95.7 µM],
CCOC(=O)c1ccccc1,-0.0329%,
O=C(O)c1cc(C(=O)O)cc(C(=O)O)c1,-0.144% [at 95.7 µM],

Compound,"fluorescence, % of fluorescein control",outcome
Nc1c2c(nc3c1CCC3)CCCC2,-0.183% [at 46 µM],
Cc1c(N)c(=O)n(-c2ccccc2)n1C,0.0089% [at 18.6 µM],
CCC(C)(CCCC(C)C)OC(C)=O (stereo not given),0.0358%,
C=C(C)C(=O)OCC1CCCO1 (stereo not given),0.0414%,
O=S(=O)(O)c1cccc2ccccc12,-0.0223%,
C[N+]1(C)[C@@H]2CC(OC(=O)[C@H](CO)c3ccccc3)C[C@H]1[C@@H]1O[C@@H]12 (stereo not given in full),0.0052% [at 46 µM],
COC(=O)C1=C(C)NC(C)=C(C(=O)OC(C)C)C1c1cccc2nonc12 (stereo not given),0.024% [at 18.6 µM],
CCCCCCCCCCCCSC,0.0174%,
C[C@@H]1CCC[C@H](C)N1,0.0643% [at 18.6 µM],
O=C(O)c1cn(C2CC2)c2cc(N3CCNCC3)c(F)cc2c1=O,0.0071% [at 18.6 µM],
C=COC(=O)C(C)(CC)CCC(C)C (stereo not given),-0.0046%,
CCCCN(CCC(=O)OCC)C(C)=O,-0.0271%,
CC(=O)c1ccccc1[N+](=O)[O-],0.0012%,
O=C1CCCCCCCCCCCCCCO1,0.0317%,
CN(C)CCCN(C)CCCN(C)C,0.0004%,
CN1C(C)(C)CC(O)CC1(C)C,-0.0376%,
O=CN(CCO)CCO,-0.0016%,
CCN(C=O)CC,-0.0603% [at 95.7 µM],
CO[C@@]1(NC(=O)C(C(=O)O)c2ccc(O)cc2)C(=O)N2C(C(=O)O)=C(CSc3nnnn3C)CO[C@@H]21 (stereo not given in full),-0.0745% [at 18.6 µM],
OCCCCCO,-0.0123% [at 95.7 µM],
